Data published in PubChem BioAssay AID1159580 (chemical genetic matrix, 2015).
Where “and” joins values, the source holds several entries; their conditions need not be identical. Identical values can stand only once. Hit rate of the full screen: of about 5,500 compounds, about 2,000 (36%) were called active. About 18% were inconclusive and are not listed. Rule as the data show it: active = normalized growth mostly below about 0.91 (no sharp cut-off); inconclusive = no clear call, values can overlap the other calls; inactive = mostly above about 0.92. Some of the results follow.

Test: chemical genetic growth profiling, strain panel (AID 1159580);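 also: tested at 20 µM; growth read once vehicle control cultures reached saturation at 30 °C; 1 = growth at the plate median or of vehicle wells; lower values mean less growth of the strain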
Details: S. cerevisiae deletion strains, growth OD

Measured: normalized growth

CC1(C)C[C@@H]2C(=O)CC[C@H]3O[C@]3(C)CC[C@H]21
inactive: locus YAL013W, strain DEP1, hits give low values 1.01 | locus YAL021C, strain ccr4, hits give low values 0.98 | locus YAL026C, strain drs2, hits give low values 1.04 | locus YAL030W, strain snc1, hits give low values 1.01 | locus YBL061C, strain skt5, hits give low values 1.03 | locus YBR009C, strain hhf1, hits give low values 1.02 | locus YBR021W, strain FUR4, hits give low values 1.01 | locus YBR023C, strain chs3, hits give low values 1.02 | locus YBR171W, strain sec66, hits give low values 1.02 | locus YBR229C, strain ROT2, hits give low values 1 | locus YBR231C, strain swc5, hits give low values 1 | locus YBR279W, strain paf1, hits give low values 1 | locus YCL011C, strain gbp2, hits give low values 1.02 | locus YCL016C, strain dcc1, hits give low values 1.01 | locus YCL029C, strain bik1, hits give low values 0.994 | locus YCL061C, strain MRC1, hits give low values 1.01 | locus YCL069W, strain vba3, hits give low values 1.01 | locus YCR088W, strain abp1, hits give low values 1.01 | locus YDL005C, strain med2, hits give low values 1.01 | locus YDL035C, strain GPR1, hits give low values 1.01 | locus YDL040C, strain nat1, hits give low values 1.02 | locus YDL074C, strain BRE1, hits give low values 1.04 | locus YDL101C, strain DUN1, hits give low values 1.02 | locus YDL134C, strain PPH21, hits give low values 1.01 | locus YDL185W, strain tfp1, hits give low values 0.995 | locus YDL192W, strain arf1, hits give low values 0.996 | locus YDR001C, strain nth1, hits give low values 1.02 | locus YDR069C, strain doa4, hits give low values 1.03 | locus YDR101C, strain arx1, hits give low values 0.986 | locus YDR137W, strain rgp1, hits give low values 1.02 | locus YDR150W, strain NUM1, hits give low values 1.01 | locus YDR159W, strain sac3, hits give low values 1.05 | locus YDR162C, strain NBP2, hits give low values 1.02 | locus YDR195W, strain ref2 1.01 | locus YDR297W, strain sur2, hits give low values 1.01 | locus YDR318W, strain mcm21, hits give low values 0.994 | locus YDR334W, strain swr1, hits give low values 1.01 | locus YDR335W, strain msn5, hits give low values 1.01 | locus YDR388W, hits give low values 0.996 | locus YDR392W, strain spt3, hits give low values 0.914 | locus YDR502C, strain sam2, hits give low values 0.994 | locus YEL003W, strain gim4, hits give low values 1.01 | locus YEL037C, strain rad23, hits give low values 1.01 | locus YEL061C, strain CIN8 (second series), hits give low values 1.02 | locus YEL061C, strain CIN8, hits give low values 1 | locus YER015W, strain faa2, hits give low values 1.01 | locus YER016W, strain bim1, hits give low values 1.01 | locus YER110C, hits give low values 0.989 | locus YER111C, strain swi4, hits give low values 1.01 | locus YER155C, strain BEM2 (second series), hits give low values 1.03 | locus YER155C, strain BEM2, hits give low values 1 | locus YER167W, strain BCK2, hits give low values 1.01 | locus YFR010W, strain ubp6, hits give low values 1.04 | locus YGL078C, strain dbp3, hits give low values 0.999 | locus YGL086W, strain mad1, hits give low values 0.966 | locus YGL167C, strain pmr1, hits give low values 1.02 | locus YGL173C, strain kem1, hits give low values 1.03 | locus YGL227W, strain vid30, hits give low values 1.01 | locus YGL240W, strain doc1, hits give low values 1.02 | locus YGL248W, strain PDE1, hits give low values 1 | locus YGL253W, strain hxk2, hits give low values 1.03 | locus YGR078C, strain PAC10, hits give low values 1.02 | locus YGR135W, strain pre9, hits give low values 0.999 | locus YGR229C, strain SMI1, hits give low values 1.01 | locus YGR252W, strain gcn5, hits give low values 1.01 | locus YHR013C, strain ard1, hits give low values 1.03 | locus YHR027C, strain rpn1, hits give low values 1.02 | locus YHR030C, strain SLT2, hits give low values 1.01 and 0.967 | locus YHR079C, strain IRE1 (second series), hits give low values 0.996 | locus YHR079C, strain IRE1, hits give low values 0.953 | locus YHR094C, strain hxt1, hits give low values 0.998 | locus YHR129C, strain ARP1, hits give low values 1.01 | locus YHR142W, strain chs7, hits give low values 1.02 | locus YHR200W, strain rpn10, hits give low values 0.997 | locus YIL066C, strain RNR3, hits give low values 1 | locus YIL073C, strain SPO22, hits give low values 0.968 | locus YIL125W, strain kgd1, hits give low values 0.998 | locus YIR030C, strain dcg1, hits give low values 0.986 | locus YJL092W, strain hpr5, hits give low values 1.02 | locus YJL095W, strain BCK1 (second series), hits give low values 1.04 | locus YJL095W, strain BCK1, hits give low values 1.01 and 0.961 | locus YJL115W, strain asf1, hits give low values 1.01 | locus YJL129C, strain trk1, hits give low values 1.02 | locus YJL134W, strain LCB3, hits give low values 1.01 | locus YJL154C, strain vps35, hits give low values 1.01 | locus YJL164C, strain tpk1, hits give low values 0.995 | locus YJL166W, strain qcr8, hits give low values 1.04 | locus YJL168C, strain set2, hits give low values 0.994 | locus YJL187C, strain SWE1 (second series), hits give low values 1.02 | locus YJL187C, strain SWE1, hits give low values 1 | locus YJR043C, strain POL32, hits give low values 1 | locus YJR066W, strain TOR1, hits give low values 0.998
